Unmarked numbers belong to inactive results.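 Rule for the calls: active = binding inhibited by at least 50%, or stimulated by at least 50%, shown as inhibition of -50% or lower; inactive = the rest.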

The subject of the experiment is Phorbol Ester. In words: radioligand displacement at 30 receptors – biochemical, Panlabs HitProfilingScreen, selectivity assay for AVPR1a antagonist project, profiling panel (AID 743088). As to conditions: 30 targets, at 10 µM, stronger effect = higher value.

With `O=C(C1CCN(c2ccc(Cl)cn2)CC1)N(CC1CC1)c1ccc(Cl)cc1`, the inhibition of binding is -13%.

The values above are taken from PubChem BioAssay AID743088 (The Scripps Research Institute Molecular Screening Center, 2013).
